Results on 56 compounds are retold here after PMC4336329 (PLoS ONE, 2015).

In all, about 310,000 compounds went through this assay and about 14,000 (4.5%) showed an effect of 50% or more. Effects have a minus sign here. Only a selection was taken, and strong results are over-represented in it overall.
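Further: peak tail current of the secondary pulse compared with the same well before compound.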

In this test the target is human ether-à-go-go-related gene (hERG) potassium channel (human, UniProt Q12809). Description: primary screen, population patch clamp on CHO cells stably expressing hERG; higher = less effect of the substance.
Sequence of human ether-à-go-go-related gene (hERG) potassium channel (Q12809 whole entry, looked up): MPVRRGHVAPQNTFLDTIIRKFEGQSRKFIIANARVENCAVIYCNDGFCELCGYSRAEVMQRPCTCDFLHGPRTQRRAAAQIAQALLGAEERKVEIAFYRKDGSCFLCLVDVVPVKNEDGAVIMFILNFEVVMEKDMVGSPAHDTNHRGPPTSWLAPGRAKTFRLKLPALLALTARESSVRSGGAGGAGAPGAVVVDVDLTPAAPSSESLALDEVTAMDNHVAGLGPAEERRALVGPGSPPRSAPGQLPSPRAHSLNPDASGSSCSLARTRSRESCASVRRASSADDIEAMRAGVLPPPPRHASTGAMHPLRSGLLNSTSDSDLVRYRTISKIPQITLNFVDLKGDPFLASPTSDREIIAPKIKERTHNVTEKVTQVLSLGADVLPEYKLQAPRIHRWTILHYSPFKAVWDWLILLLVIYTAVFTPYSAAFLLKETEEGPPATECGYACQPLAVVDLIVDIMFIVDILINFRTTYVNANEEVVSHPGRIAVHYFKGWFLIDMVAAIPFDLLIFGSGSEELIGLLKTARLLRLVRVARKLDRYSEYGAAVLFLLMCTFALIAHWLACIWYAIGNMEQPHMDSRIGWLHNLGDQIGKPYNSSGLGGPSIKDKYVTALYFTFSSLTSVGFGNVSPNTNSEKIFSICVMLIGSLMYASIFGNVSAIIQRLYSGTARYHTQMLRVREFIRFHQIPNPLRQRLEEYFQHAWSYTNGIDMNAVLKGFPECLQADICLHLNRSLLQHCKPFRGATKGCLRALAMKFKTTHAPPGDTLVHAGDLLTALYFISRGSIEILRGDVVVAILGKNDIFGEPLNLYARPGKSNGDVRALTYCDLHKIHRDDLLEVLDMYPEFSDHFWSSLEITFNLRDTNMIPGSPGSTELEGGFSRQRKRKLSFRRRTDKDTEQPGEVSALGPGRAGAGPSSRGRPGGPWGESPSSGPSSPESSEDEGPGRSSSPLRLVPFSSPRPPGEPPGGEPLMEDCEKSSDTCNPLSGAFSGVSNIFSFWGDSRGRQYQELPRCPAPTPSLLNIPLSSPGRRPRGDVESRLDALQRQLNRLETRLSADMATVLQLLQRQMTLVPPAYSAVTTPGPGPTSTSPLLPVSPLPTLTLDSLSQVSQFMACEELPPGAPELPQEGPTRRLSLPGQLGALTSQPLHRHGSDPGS
In the case of `CC(C)C(NC(=O)COc1ccc2ccccc2c1)C(=O)N/N=C/C=C/c1ccccc1` (centres unmarked), the “hERG current change (%, negative = inhibition) at 10uM” value is listed as 14.8%.
For the compound `CC(C)n1c(CN2CCN(C(=O)c3ccco3)CC2)nc2c1c(=O)n(C)c(=O)n2C`, the “hERG current change (%, negative = inhibition) at 10uM” value was -7.57%.
On to `COc1ccc(OC)c(NC(=O)CSc2ccc3nnc(-c4cccnc4)n3n2)c1`, for which the “hERG current change (%, negative = inhibition) at 10uM” value is given as -61.1%.
On to `O=C(Nc1ccc2c(c1)CCC2)C1CCN(c2c3c(nc4ncnn24)CCC3)CC1`, for which the “hERG current change (%, negative = inhibition) at 10uM” value was -73.1%.
For `Cc1cccc(C(=O)Nc2ccc(C(=O)Nc3ccc(O)cc3)cc2)c1` the value was 12.5%; for `CCOc1ccc2nc(COC(=O)c3cccs3)c(C(=O)c3ccccc3)[n+]([O-])c2c1`, 6.46%; for `O=C(Nc1ccc(N2CCN(C(=O)c3ccccc3)CC2)c(Cl)c1)c1ncn[nH]1`, -5.79%.
For `CCOc1ccc(S(=O)(=O)NCCC(=O)NCc2cccnc2)cc1` the value was 4.31%.
For `COc1ccc(CCN(C)C(=O)c2ccc(COc3ccccc3)o2)cc1OC` the value was -3.91%; for `CCN(CC)C(=O)CSc1nnc(CNc2ccc(F)cc2)o1`, 1.13%; for `COc1cc2ncnc(NCc3ccc(C)o3)c2cc1OC`, -11.5%.
In the case of `CCn1c(SCC(=O)Nc2cc(S(=O)(=O)N3CCOCC3)ccc2OC)nnc1-c1ccncc1`, the “hERG current change (%, negative = inhibition) at 10uM” value is 13.8%.
For `Cn1cnnc1Sc1cc(N2CCNCC2)ccc1[N+](=O)[O-]` the value was 7.66%; for `Cc1cc2ncn(CC(O)COc3cccc(C(=O)O)c3)c2cc1C` (centres unmarked), -10.8%.
Turning to `CCOc1ccc(/C=N/NC(=O)C2CC2)cc1OC`, the “hERG current change (%, negative = inhibition) at 10uM” value is on record as 18.3%.
Under `O=C(Nc1cc(S(=O)(=O)N2CCCCC2)ccc1N1CCCCC1)c1ccncc1` stands -52.4%.
For `COC(=O)c1ccccc1NC(=O)CN1CCC(n2nnc3cc(F)ccc32)CC1` the value was -14.3%.
For `COc1cccc(N2CC(C(=O)Nc3nnc(SCC(=O)N4CCOCC4)s3)CC2=O)c1` (centres unmarked) the value was 18.1%.
Take `Cc1ccc(N2CCN(CC(O)COC3CCCCC3)CC2)cc1` (centres unmarked): the “hERG current change (%, negative = inhibition) at 10uM” value is -56.1%.
With `CCOc1ccccc1NC(=O)C1CCCN(c2c(CC)c(C)nc3ncnn23)C1` (centres unmarked), the “hERG current change (%, negative = inhibition) at 10uM” value is listed as -65.1%.
Under `O=C1CC2(CCCCC2)Oc2ccc(Cl)cc21` stands 1.26%.
Regarding `Cc1c(Cc2ccccc2)c(=O)oc2cc(OCC(=O)N3CCC(C(=O)O)CC3)ccc12`, the “hERG current change (%, negative = inhibition) at 10uM” value came out at 6.24%.
Take `c1ccc(-n2cc(CNCCc3cscn3)c(-c3ccc4c(c3)OCO4)n2)cc1`: the “hERG current change (%, negative = inhibition) at 10uM” value was -65.4%.
Under `Cc1cccc(NC(=O)CCn2nc(C)cc2C)c1` stands 9.02%; under `CCCC(c1nnnn1CCOC)N1CCN(C(=O)c2ccco2)CC1.Cl` (centres unmarked), -4.1%.
In the case of `COc1ccc(S(=O)(=O)N2CCOCC2)cc1C(=O)N(C)Cc1ccccc1F`, the “hERG current change (%, negative = inhibition) at 10uM” value is -37.8%.
For the compound `O=Cc1c(Sc2ccccc2)nc2ccccn2c1=O`, the “hERG current change (%, negative = inhibition) at 10uM” value was -0.892%.
For `CCO[C@@H]1OC(C(=O)NCc2nc3ccccc3[nH]2)=C[C@H](c2cn(C(C)=O)c3ccccc23)[C@H]1CCCO` the value was -67.2%.
As to `CC(C)C[C@@H](CC#N)N1CCN(CCc2ccccc2)CCC1=O`, the “hERG current change (%, negative = inhibition) at 10uM” value worked out at 2.01%.
In the case of `CCOC(=O)c1cnc(SCC(=O)Nc2ccc(NC(C)=O)c(OC)c2)nc1N`, the “hERG current change (%, negative = inhibition) at 10uM” value is on record as 2.44%.
On to `CC1=CCC(C(=O)O)C(C(=O)Nc2ccc(-c3nc4ccc(C)cc4s3)cc2)C1` (centres unmarked), for which the “hERG current change (%, negative = inhibition) at 10uM” value is listed as 7.8%.
Consider `O=C1CN(C(=O)CSc2nc3ccccc3c(=O)n2CC2CCCO2)c2ccccc2N1` (centres unmarked), for which the “hERG current change (%, negative = inhibition) at 10uM” value is listed as -31.3%.
Under `O=C(CSc1nnc(-c2ccco2)n1Cc1ccccc1)NCc1ccccc1` stands -51.8%.
`COc1ccc(N2CCN(Cc3nnc(-c4ccccc4)o3)CC2)cc1`: the “hERG current change (%, negative = inhibition) at 10uM” value was -0.362%.
Turning to `O=C(NC1CCN(C(=S)NCc2ccco2)CC1)c1cccc(F)c1`, the “hERG current change (%, negative = inhibition) at 10uM” value was -47.1%.
Under `CN(C)CC(O)COc1ccc(-c2ccc(C#N)cc2)cc1` (centres unmarked) stands -57.5%; under `CCCCN(Cc1cccs1)S(=O)(=O)c1ccc(-c2ccc(=O)[nH]n2)s1`, -3.4%.
Regarding `Cc1nc(SCC(=O)N2CCOCC2)c2c(C)c(C)sc2n1`, the “hERG current change (%, negative = inhibition) at 10uM” value is reported as 1.76%.
On to `COc1ccc(-c2c3c(=O)n(C)c(=O)n(C)c3cn2-c2ccccc2O)cc1`, for which the “hERG current change (%, negative = inhibition) at 10uM” value is on record as -9.54%.
With `COc1ccc(CN2C(=O)NC3(CCCc4ccccc43)C2=O)cc1F` (centres unmarked), the “hERG current change (%, negative = inhibition) at 10uM” value is -14.4%.
For `COCCn1c(SCC(=O)Nc2ccc(S(=O)(=O)N3CCOCC3)cc2)nc2ccccc21`, the “hERG current change (%, negative = inhibition) at 10uM” value is on record as -58.8%.
With `COc1ccc(-n2c(Cc3cccn3C)nnc2SCC(=O)Nc2nccs2)cc1`, the “hERG current change (%, negative = inhibition) at 10uM” value is given as -9.82%.
For `CCOC(=O)C1(CCOc2ccccc2)CCN(C2Cc3ccccc3C2)CC1` the value was -53.4%; for `O=C(Nc1ccc2snnc2c1)N1CCN(c2ccccc2)CC1`, -57.2%; for `CCN(CC(=O)NCc1cccs1)C(=O)CN(C)S(=O)(=O)c1ccc(C)cc1`, -27.3%.
Regarding `CCOC(=O)NC(=O)CSc1nc2ccc(C)cc2[nH]1`, the “hERG current change (%, negative = inhibition) at 10uM” value is 8.02%.
Take `O=C(O)CC1S/C(=N/N=C/C=C/c2ccccc2)NC1=O` (centres unmarked): the “hERG current change (%, negative = inhibition) at 10uM” value was 0.632%.
In the case of `Clc1ccc(CNC2CCN(Cc3ccccc3)CC2)cc1`, the “hERG current change (%, negative = inhibition) at 10uM” value is on record as -72.7%.
Turning to `O=C(NN=C1CCCCC1)Nc1ccccc1Cl`, the “hERG current change (%, negative = inhibition) at 10uM” value is reported as 3.82%.
As to `CC(N)C12CC3CC(CC(C3)C1)C2.Cl` (centres unmarked), the “hERG current change (%, negative = inhibition) at 10uM” value is 14.1%.
As for `CCC(C(=O)NCCCN(CC)Cc1ccccc1)n1nc(C)c2sc3ccccc3c2c1=O` (centres unmarked), the “hERG current change (%, negative = inhibition) at 10uM” value was -68.1%.
As for `Cc1ccccc1NC(=O)NCCCN1CCN(C2CCCCC2)CC1`, the “hERG current change (%, negative = inhibition) at 10uM” value is reported as -9.26%.
Take `COC(=O)C1=C(C)N(Cc2ccc(OC)c(OC)c2)C(=O)C1`: the “hERG current change (%, negative = inhibition) at 10uM” value came to 10.7%.
For `COc1cc(C(=S)N2CCCCC2)ccc1OCC(=O)Nc1ccccc1Cl` the value was 18.9%; for `CC(C)CN1CCC(=O)N([C@H](CO)c2ccccc2)CC1`, 9.33%.
`CCc1ccc(CNC(=O)c2cc3c(C)nc4ccccc4c3o2)cc1`: the “hERG current change (%, negative = inhibition) at 10uM” value is -11.5%.
